Screens (PubChem BioAssay)
PfHsp40 rescue = restores yeast growth despite PfHsp40 toxicity; S. cerevisiae expressing PfHsp40, growth rescue, ATP luminescence; growth rescue, % at 12.5 µM; actives 0.68% (n = 340,000); AID 504582; in the data active = growth rescue above about 28%, passing the limit was not always enough; inconclusive = no clear call, values can overlap the other calls;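 also: yeast W303a lacking pdr1 and pdr3 grown in galactose medium; growth measured after three days at 30 °C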
PrP UTR inh = inhibition of PrP 5' UTR reporter expression. cell-based PrP 5' UTR mRNA reporter, plate reader. inhibition, % (test concentration not listed). actives 0.35% (n = 340,000); in the data active = inhibition above about 52%; also: 0 = median of the neutral control wells
FadD28 FP inh = blocks FadD28 binding to the bisubstrate probe; inhibition, % at 12.5 µM; actives 0.22% (n = 360,000); fluorescence polarization; in the data active = inhibition above about 8.5%, passing the limit was not always enough; inconclusive = no clear call, values can overlap the other calls
TcdB inh = blocks C. difficile toxin B glycohydrolase activity. inhibition, % at 9.99 µM. actives 0.24% (n = 350,000). TcdB glycohydrolase enzymatic assay, plate reader. AID 652162; in the data active = inhibition above about 10%
Mtb BioA inh = blocks M. tuberculosis BioA enzyme activity; purified M. tuberculosis BioA enzyme, plate reader; inhibition, % at 9.99 µM; actives 0.096% (n = 360,000); AID 602481; in the data active = inhibition above about 40%; inconclusive = no clear call, values can overlap the other calls
The depositor's hits bear a star; ? = inconclusive; . = no result shown. Most compounds without a hit are left out; they make up all but 1.1% or so of the library.

SMILES | PfHsp40 rescue | PrP UTR inh | FadD28 FP inh | TcdB inh | Mtb BioA inh
Cn1c(C(=O)NCCN2CCOCC2)cc2c(=O)n3ccccc3nc21 | 0.1 | -13.2 | -0.5 | -0.4 | -0.7
O=C1CC(c2ccccc2)=NN1c1nc(-c2ccccc2)cs1 | 2.2 | 18.3 | 1.1 | 0.2 | .
COc1ccccc1NS(=O)(=O)c1cc(NC(=O)C(C)C)ccc1N1CCCCC1 | -2.2 | -9.9 | -2.4 | 1.2 | .
Cc1noc(C)c1S(=O)(=O)Nc1ccc2c(c1)C(=O)N([C@@H](C)CO)C[C@@H](C)[C@H](CN(C)C)OCCCC[C@@H](C)O2 | . | . | . | -2.6 | 0.3
Cc1c(N=Cc2cc(Br)cc(Br)c2O)cccc1C(=O)O | 58.9* | -25.0 | -0.7 | -0.1 | .
COc1ccc(S(=O)(=O)Nc2ccc3c(c2)C(=O)N([C@H](C)CO)C[C@H](C)[C@@H](CN(C)CC2CC2)OCCCC[C@H](C)O3)cc1 | . | . | . | 1.0 | -0.2
CCOc1ccc(NC(=O)c2cc(S(=O)(=O)N3CCOCC3)cs2)cc1 | -1.0 | -2.3 | -0.9 | 2.2 | -0.8
COc1ccc(-c2cc3c(=O)n(CC(=O)NC4CCN(Cc5ccccc5)CC4)ncn3n2)cc1 | 83.0* | -47.2 | -2.4 | . | -1.5
CO[C@@H]1CN(C)C(=O)c2cc(NC(=O)Nc3ccccc3)ccc2OC[C@@H](C)N(C(=O)Nc2c(C)noc2C)C[C@H]1C | . | . | . | 1.8 | 2.8
COc1ccccc1C1CCN(c2cc(O)ccc2[N+](=O)[O-])CC1 | 123.8* | -30.2 | -19.5 | 0.9 | -0.3
OCCCn1c(C2CCCN2c2nc(-c3ccc(F)cc3)cs2)nc2cc(C(F)(F)F)ccc21 (centres undefined) | 145.2* | -15.7 | -8.9 | 0.8 | 4.8
Oc1ccccc1-c1cc(-c2ccc(F)cc2)n[nH]1 | 170.2* | -65.8 | -7.9 | 1.5 | -0.8
CO[C@H]1CN(C)C(=O)c2ccc(NC(=O)C3CC3)cc2OC[C@@H](C)N(Cc2ccccc2)C[C@H]1C | . | . | . | -0.1 | 3.5
O=C(CCN1C(=O)c2ccccc2C1=O)NC(=S)Nc1ccccc1 | 0.2 | -15.8 | -3.4 | -0.5 | .
C[C@@H]1CCCCO[C@@H](CN(C)C(=O)CCC(F)(F)F)[C@H](C)CN([C@@H](C)CO)C(=O)c2cc(NS(=O)(=O)c3cn(C)cn3)ccc2O1 | . | . | . | 0.3 | -1.8
Cc1cccc2sc(NNC(=O)c3ccc(S(=O)(=O)N4CCCC(C)C4)cc3)nc12 (centres undefined) | 355.8* | 8.9 | ? | 1.3 | -0.6
COC(=O)[C@]1(Cc2ccccc2)N[C@H](CN(C)C(=O)c2ccccc2)[C@@H]2C(=O)N(Cc3ccccc3)C(=O)[C@@H]21 | 0.7 | -6.3 | -0.7 | 2.0 | 0.8
C[C@@H]1CN([C@H](C)CO)C(=O)Cc2cc(NC(=O)Nc3ccccc3)ccc2O[C@@H]1CN(C)C(=O)Nc1cccc2ccccc12 | . | . | . | 1.1 | -3.5
Cc1ccccc1COc1ccc2oc(C)c(C(=O)O)c2c1 | 0.7 | -23.3 | 0.3 | 11.6* | .
Cc1ccc(S(=O)(=O)Oc2ccccc2/C=N/Nc2ccc(C(=O)O)cc2)cc1 | 4.3 | -14.0 | 9.1* | 2.6 | -0.8
Cc1cc(C)nc(SCc2ccc(C(=O)N/N=C/c3cccc(O)c3O)cc2)n1 | 126.3* | -14.0 | -7.8 | . | .
Oc1ccccc1Oc1c(F)c(F)nc(N2CCCC2)c1F | 19.0 | -16.3 | 20.8* | 0.8 | 5.7
COc1ccc2c(n1)Sc1nc3ccccc3nc1N2 | 336.1* | -75.7 | 1.5 | -7.4 | -3.0
Nc1c(C(=O)NC2CC2)sc2nc3c(c(-c4ccco4)c12)CC/C3=C/c1ccco1 | -0.6 | -1.3 | 18.1* | . | .
CC1=C(C)/C(=N\OS(=O)(=O)c2ccc(C)cc2)C=CC1=O | 424.4* | -22.3 | -0.4 | . | .
SMILES | PfHsp40 rescue | PrP UTR inh | FadD28 FP inh | TcdB inh | Mtb BioA inh
COCC(=O)NC[C@@H]1N[C@@H](CO)[C@H]1c1ccc(-c2ccccc2F)cc1 | . | . | . | . | 17.0
Cc1cc(C(=O)N2CCN(Cc3ccccc3)CC2)ccc1[N+](=O)[O-] | -0.3 | 2.2 | -1.2 | 12.0* | 1.0
C[C@H]1CCCCO[C@H](CN(C)C(=O)Nc2ccc3c(c2)OCO3)[C@@H](C)CN([C@@H](C)CO)C(=O)c2cc(NS(=O)(=O)c3cn(C)cn3)ccc2O1 | . | . | . | 0.3 | -3.0
CC[n+]1ccc(/C=C/c2ccc(N(C)C)cc2)c2ccccc21 | 4.4 | 20.3 | 0.6 | 15.0* | .
C[C@H](O)C#Cc1ccc2c(c1)O[C@H](CN(C)C(=O)C1CCC1)[C@@H](C)CN([C@H](C)CO)S2(=O)=O | . | . | . | 0.2 | 1.4
COc1cc2c(cc1OC)C(=O)N1[C@H]3c4ccccc4OC[C@@H]3[C@H](c3ccccc3)[C@]1(C)C(=O)N2 | 63.5* | -117.6 | -7.3 | 0.9 | 14.8
CC(C)CCNC(=O)c1onc(CSc2ccc(F)c(F)c2)c1C(=O)NCCC(C)C | 37.3* | -12.7 | -1.6 | 1.6 | -0.5
Cc1ccc(CSc2ncnc3onc(C)c23)cc1 | 69.8* | -9.9 | -1.1 | 1.1 | .
